Test results as given in PubChem BioAssay (NCI).
The panel holds about 83,000 compounds, 20% with a hit somewhere; the sample as a whole holds those more often.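 Compound tested at a single concentration for 48 hours in 96-well plates; a percent growth value below 10 was scored as active.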 A number with no mark means an inactive call. Calls of active or inactive are those of the source.

How the values were obtained:
Assay in all cases: NCI-60 one-dose screen, 48 h (100 = growth as untreated, 0 = no growth, -100 = all killed)
Conditions in all cases: 10 µM unless noted
NCI-H23 lung = test system: NCI-H23 lung
NCI-H226 lung = test system: NCI-H226 lung
NCI-H322M lung = test system: NCI-H322M lung
HOP-62 NSCLC = test system: HOP-62 NSCLC
NCI-H460 lung = test system: NCI-H460 lung
HOP-92 NSCLC = test system: HOP-92 NSCLC
NCI-H522 lung = test system: NCI-H522 lung
A549/ATCC NSCLC = test system: A549/ATCC NSCLC
786-0 renal = test system: 786-0 renal
COLO 205 colon = test system: COLO 205 colon
DU-145 prostate = test system: DU-145 prostate
K-562 leukemia = test system: K-562 leukemia
MALME-3M melanoma = test system: MALME-3M melanoma
MDA-MB-231 breast = test system: MDA-MB-231 breast
RXF 393 renal = test system: RXF 393 renal
SF-268 CNS = test system: SF-268 CNS
SF-295 CNS = test system: SF-295 CNS
SF-539 CNS = test system: SF-539 CNS
UACC-257 melanoma = test system: UACC-257 melanoma
M14 melanoma = test system: M14 melanoma

| Structure (SMILES) | growth (NCI-H23 lung) | growth (NCI-H226 lung) [%] | growth (NCI-H322M lung) [%] | growth (HOP-62 NSCLC) [%] | growth (NCI-H460 lung) | growth (HOP-92 NSCLC) | growth (NCI-H522 lung) | growth (A549/ATCC NSCLC) [%] | growth (786-0 renal) | growth (COLO 205 colon) | growth (DU-145 prostate) [%] | growth (K-562 leukemia) | growth (MALME-3M melanoma) | growth (MDA-MB-231 breast) | growth (RXF 393 renal) | growth (SF-268 CNS) [%] | growth (SF-295 CNS) [%] | growth (SF-539 CNS) | growth (UACC-257 melanoma) [%] | growth (M14 melanoma) |
| --- | --- | --- | --- | --- | --- | --- | --- | --- | --- | --- | --- | --- | --- | --- | --- | --- | --- | --- | --- | --- |
| [O-][n+]1ccccc1CCN(O)CCc1cccc[n+]1[O-] | 97.1% | 85.7 | 96.5 | 94.1 | 115% | 86.8% | 81.5% | 101 | 101% | 104% | 111 | 106% | 99.5% | 97.8% | 113% | 101 | 103 | 87% | 106 | 94.5% |
| NC(=S)N/N=C(\c1ccc(Cl)cc1)C1CC1 | 89.7% | 74.7 | 88 | 80.1 | 102% | 97.2% | 97.3% | 92.5 | 105% | 92.6% | 99 | 38.3% | 87.1% | 70% | 104% | 98.2 | 83.1 | 88.6% | 63.7 | 87.7% |
| CC(=O)O[C@]1(C(C)=O)CC[C@H]2[C@@H]3C=C(Cl)C4=CC(=O)CC[C@]4(C)[C@H]3CC[C@@]21C | 114% | 94.4 | 106 | 106 | 105% | 96.7% | 72.2% | 91.5 | 99.4% | 133% | 122 | 96.7% | 125% | 88.1% | 109% | 111 | 113 | 102% | 97.2 | 103% |
| COc1ccc2nc(N=Nc3c(O)ccc4ccccc34)sc2c1 | 31.6% | 55 | 43.8 | 30.2 | 6.32% (active) | 60.9% | 61.2% | 24.6 | 14.7% | 33.1% | 37.1 | 19.1% | 57.5% | 45.2% | 52.4% | 33.4 | 16.5 | 22.9% | 36.9 | 1.92% (active) |
| CS(=O)(=O)c1ccc(-c2cc(-c3nnc(SCC(=O)Nc4ccc(C(=O)/C=C/c5ccc(Cl)cc5)cc4)n3-c3ccccc3)c3ccccc3n2)cc1 | 97.8% | 94.6 | 89.8 | 95.1 | 99.1% | 110% | 90% | 91.5 | 93% | 106% | 105 | 89.9% | 104% | 92.1% | 92.3% | 81.7 | 96 | 87.5% | 107 | 97.5% |
| COc1ccc2c(c1)OC13Oc4cc(OC)ccc4C=C1CCCC3=C2 | 48.3% | 64.1 | 80.8 | 41.4 | 14.3% | 26.6% | 20.4% | 75 | 38.7% | -9.95% (active) | 33.9 | 23.5% | 70.3% | 32% | 16% | 38.5 | 78.6 | 84.5% | 52.5 | 31.5% |
| COc1cccc(-c2nc3occn3c2-c2ccnc(NCCCNS(=O)(=O)c3cccc(F)c3)n2)c1 | 89.7% | 62.2 | 107 | 108 | 82.6% | 91.9% | 74.9% | 97.4 | 103% | 45.5% | 93.8 | 69% | 70.2% | 104% | 99.2% | 87 | 94.8 | 106% | 83.8 | 60.9% |
| COC(=O)C1=C(C(=O)ONCCN(C)C)C2C=CC1(C(Cc1ccccc1)Nc1ccc(F)cc1)O2 (stereo not given) | 91.6% | 108 | 92.8 | 101 | 113% | 89.7% | 19.2% | 98.1 | 106% | -14.7% (active) | 95.6 | 10.5% | -9.2% (active) | 108% | 111% | 91.7 | 113 | 97.3% | 104 | 101% |
| C=C1C(=O)O[C@H]2[C@H]1CC/C(COC(=O)CCCCCC(=O)OC/C1=C/CC[C@@]3(C)O[C@H]3[C@H]3OC(=O)C(=C)[C@@H]3CC1)=C\CC[C@@]1(C)O[C@@H]21 | 9.16% (active) | 52 | 86.3 | 85.6 | 76.4% | -1.51% (active) | -72.5% (active) | 80.6 | 7.09% (active) | -38.4% (active) | 22.4 | 6.4% (active) | -11.1% (active) | -28.2% (active) | -77.3% (active) | 43.6 | 84.7 | 3.99% (active) | 48.2 | -0.138% (active) |
| Cc1ccc(O)c(C(=O)O)c1 | 100% | 105 | 115 | 99.8 | 103% | 101% | 99% | 103 | 104% | 120% | 114 | 98.2% | 128% | 114% | 121% | 104 | 114 | 116% | 108 | 116% |
| CCOC(=O)C1=C(C)NC(C)=C(C(=O)OCC)C1c1cc(Br)c(O)c(OC)c1 | 34.3% | 32.7 | 55.3 | 31.8 | 18.7% | 16.3% | -37.5% (active) | 33.2 | 29.1% | 104% | 20.8 | 25.5% | 33.3% | 53.7% | -26.6% (active) | 54.9 | 16.2 | 22.8% | 59.1 | 3.03% (active) |
| C#CCNC(=O)[C@H](Cc1ccccc1)NC(=O)[C@]12CC[C@@H](C(=C)C)[C@@H]1[C@H]1CC[C@@H]3[C@@]4(C)Cc5c([nH]c6ccccc56)C(C)(C)[C@@H]4CC[C@@]3(C)[C@]1(C)CC2 | 94.9% | 90.2 | 93.9 | 95.2 | 104% | 69.7% | 87.9% | 84.7 | 87.8% | 97.8% | 101 | 83.9% | 113% | 97.7% | 93.9% | 92.6 | 96.6 | 102% | 96.7 | 96.4% |
| [2H]C1([2H])NC([2H])([2H])C([2H])([2H])N(c2ccc(Nc3ncc4cc(C(=O)N(C)C)n(C5CCCC5)c4n3)nc2)C1([2H])[2H] | 69.9% | 71.2 | 78.7 | 60.3 | 62.7% | 76.1% | 82.7% | 51.5 | 61.1% | 38.3% | 99.7 | 64.6% | 58.4% | 64.9% | 82.4% | 77.4 | 72.7 | 86.5% | 61.1 | 75.2% |
| CC(=O)[C@@H]1CC[C@]2(C(N)=O)CC[C@]3(C)[C@H](CC[C@@H]4[C@@]5(C)CCC(=O)C(C)(C)[C@@H]5CC[C@]43C)[C@@H]12 | 95.1% | 102 | 99.3 | 92 | 101% | 103% | 87.2% | 96.3 | 89.6% | 102% | 105 | 88.4% | 112% | 95.8% | 109% | 95.4 | 93.8 | 99.5% | 93.6 | 93.4% |
| CC(=O)[C@@H]1CC[C@]2(C(=O)n3ccnc3)CC[C@]3(C)[C@H](CC[C@@H]4[C@@]5(C)Cc6c([nH]c7ccccc67)C(C)(C)[C@@H]5CC[C@]43C)[C@@H]12 | 87.8% | 76.3 | 95.3 | 95.7 | 80.9% | 93.9% | 82.9% | 68.2 | 94.4% | 101% | 98.5 | 67.7% | 102% | 90.7% | 106% | 90.8 | 82.8 | 97% | 97.1 | 96.1% |
